Source: PubChem BioAssay (National Center for Advancing Translational Sciences (NCATS))
Vaccinia mCherry: qHTS for Stage-Specific Inhibitors of Vaccinia Orthopoxvirus: mCherry Reporter Primary qHTS; AID 720579, 2013; Potency, µM (top dose mostly 36.5 µM), for the others: top-dose activity change, negative = inhibition, actives largely listed as inhibitors; hit rate 0.63% among 310,000; Vaccinia virus mCherry reporter infection, fluorescence; calls by dose curve; tested in A549 cells; further: on the % scale 0 is the no-effect control and ±100 the full control effect; nearly all actives have a fitted effect of over 35% in size
Pf growth 96h: Primary qHTS for delayed death inhibitors of the malarial parasite plastid, 96 hour incubation | P. falciparum luciferase reporter growth, 96 h | Potency, µM (highest dose often 28.7 µM), without a hit: at the top dose activity change, negative = inhibition, actives largely listed as inhibitors | hit rate 6.9% among 320,000; further: on the % scale 0 is the no-effect control and ±100 the full control effect
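Delayed-death screen, second-generation endpoint: infected erythrocytes, 2% hematocrit, 0.05% parasitemia final; 96 hours at 37 C, 5% CO2; luciferase detection reagent; luminescence decrease equals reduced growth.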
Pf growth 48h: Primary qHTS for delayed death inhibitors of the malarial parasite plastid, 48 hour incubation; hit rate 5.9% among 310,000; Potency, µM (series often up to 28.7 µM), without a hit: at the highest dose activity change, negative = inhibition, actives largely listed as inhibitors; AID 504832, 2011; P. falciparum luciferase growth in erythrocytes, 48 h; further: on the % scale 0 is the no-effect control and ±100 the full control effect
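In quantitative HTS format, infected erythrocytes bearing luciferase-reporter parasites were treated for a single generation at 37 C. Luminescence after adding detection reagent served as the growth measure.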
NS1 inh: qHTS Assay for Inhibitors of Influenza NS1 Protein Function; Potency, µM (highest dose often 46.1 µM), for inactives: at the highest dose activity, positive = more growth; hit rate 0.4% among 270,000; calls by dose curve; further: actives are rising curves; nearly all actives have a fitted effect of over 50% in size
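A cell-based growth assay was used: compounds that relieve NS1-induced slow growth of budding yeast raise OD600. Assay medium was yeast nitrogen base with ammonium sulphate and -URA supplement, pH 6.0, with 2% galactose.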
HCV inhibitor: qHTS Assay for Inhibitors of Hepatitis C Virus (HCV); Huh7.5.1 HCVcc-Cre infection, luciferase reporter, 44 h; Potency, µM (series often up to 41.8 µM), without a hit: at the top dose activity change, negative = inhibition, hits mostly inhibitors; hit rate 3.4% among 340,000; AID 651820, 2012; further: on the % scale 0 is the no-effect control and ±100 the full control effect
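Infectious HCVcc-Cre (~0.5 moi) was added to cells just after compound, with cells seeded 4 h earlier at 1,000 per well. Luciferase activity after 44 h culture reported infection; substrate was incubated 15 min at room temperature before reading.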
Vaccinia Venus: qHTS for Stage-Specific Inhibitors of Vaccinia Orthopoxvirus: Venus Reporter Primary qHTS | Vaccinia virus Venus reporter expression, fluorescence | Potency, µM (doses to about 36.5 µM), inactives show top-dose activity change, negative = inhibition, most hits filed as inhibitors | hit rate 0.46% among 330,000 | AID 720580, 2013; calls by dose curve; tested in A549 cells; further: on the % scale 0 is the no-effect control and ±100 the full control effect; nearly all actives have a fitted effect of over 30% in size
* marks the source's active call; other numbers are inactive results; i = inactive; ? = inconclusive; nt = no result given; [ ] = another dose, or the depositor's remark. An excerpt weighted towards active compounds, which were near 11% of everything screened. Unless noted, the call rests on the fitted dose curve; in most records, active means well fitted inhibition curve with a large enough effect; inconclusive means small, poorly fitted or top-dose-only effect, or another doubt; inactive means no such curve, though single readings can be large or run the other way. Potency means the concentration at half of the fitted maximal effect.

SMILES | Vaccinia mCherry | Pf growth 96h | Pf growth 48h | NS1 inh | HCV inhibitor | Vaccinia Venus
CCOc1cc(/C=N/NC(=O)c2ccccc2OCc2ccc(F)cc2)ccc1O | nt | ? | 8.3µM* | nt | ? | nt
CC(C)(C)NS(=O)(=O)c1ccc(CCC(=O)NCc2ccco2)cc1 | nt | 12µM* | -28% | 1% | 9% | nt
O=S(=O)(c1ccccc1)c1nc(-c2cccc(Cl)c2)oc1NCc1ccccc1 | ? | nt | nt | nt | nt | -15%
CCNC(=O)/C(C#N)=C/c1c(N2CCN(Cc3ccc4c(c3)OCO4)CC2)nc2c(C)cccn2c1=O | 0% | 3.7µM* | 7.4µM* | -11% | 11% | -13%
COc1ccccc1CNC(=O)CSCc1cnn(-c2ccccc2)c1-n1cccc1 | nt | -62% | nt | -86% | ? | nt
Cc1ccc(C)c(NC(=O)c2cc(C)nc3ccccc23)c1 | nt | 2% | 30% | -18% | -12% | nt
CC(Sc1nc(-c2ccccc2)cc(C(F)(F)F)n1)C(=O)N1CCCCC1 (stereo not drawn) | nt | 34% | ? | -41% | ? | nt
Cc1ccccc1C(=O)Nc1ccc(S(=O)(=O)N2CC(C)OC(C)C2)cc1 (stereo not drawn) | i | 0% | -13% | -5% | ? | 0%
COc1ccc(CCn2nnnc2C(CC(C)C)N2CCC(C(N)=O)CC2)cc1OC (stereo not drawn) | i | 12µM* | 12% | -2% | 8% | -17%
COc1ccccc1C1c2[nH]c3ccccc3c2CCN1Cc1cnc(C)s1 (stereo not drawn) | 6% | ? | ? | 2% | 5% | 7%
NC(=S)N/N=C\c1c[nH]c2ccccc12 | nt | nt | nt | -1% | nt | nt
COC(=O)c1ccccc1NC(=O)Nc1c(C)n(C)n(-c2ccccc2)c1=O | nt | -33% | 9% | 10% | 19% | nt
COc1ccc2nc(NC(=O)CSC3=NCCS3)sc2c1 | -8%[1.46 µM] | -14% | -2% | 5% | ? | ?
COc1ccc2c(c1OC)C(=O)OC2Nc1nc(-c2ccc(-c3ccccc3)cc2)cs1 (stereo not drawn) | ? | i | 425% | -23% | 8.9µM* | ?
CCc1ccccc1NC(=O)CCC(=O)c1cccs1 | i | 18% | 0% | 9% | 4% | -12%
CCOc1ccc(NS(=O)(=O)c2ccc(C(=O)NCC(c3ccc(OC)cc3)N3CCCC3)cc2)cc1 (stereo not drawn) | -26% | 13µM* | 13µM* | nt | ? | ?
O=C(C1CCC1)N1CCN(c2ccc(C(F)(F)F)cc2[N+](=O)[O-])CC1 | i | -2% | -25% | 6% | nt | -3%
O=C1CS/C(=N/N=C/c2ccccc2)N1c1ccc(O)cc1 | -2% | 1.7µM* | 14% | 24% | 8% | 2%
CN1CCN(c2ccc(C(CC(N)=O)NC(=O)c3ccccc3)cc2[N+](=O)[O-])CC1 (stereo not drawn) | -2% | ? | 32% | -3% | 16% | -4%
C=CCC[C@H](Cc1ccc(F)cc1)C(=O)OC[C@H](Cc1c[nH]c2ccccc12)NC(=O)[C@H](CC=C)CC(=O)N(CCO)Cc1ccccc1 | ? | nt | nt | nt | ? | 22µM*
CN(C)CCCN(C(=O)c1ccc(C(=O)c2ccccc2)cc1)c1nc2cc3c(cc2s1)OCO3 | ? | -20% | 12µM* | -16% | 14µM* | ?
Cc1nc(/C(N)=N/OC(=O)c2c(-c3ccccc3Cl)noc2C)cs1 | i | 10µM* | ? | -3% | -13% | -19%
CC(NC1=CC(=O)c2cccnc2C1=O)C(O)c1ccccc1 (stereo not drawn) | ? | nt | nt | nt | ? | 10µM*
CCC(=O)N1CCN(c2nc(-c3ccccc3)c3c(c2C#N)CCCC3)CC1 | -8% | -17% | nt | -3% | 10µM* | -10%
O=C(CCSc1nc(-c2ccco2)cc(C(F)(F)F)n1)N1CCCc2ccccc21 | nt | nt | 15µM* | -35% | ? | -12%
SMILES | Vaccinia mCherry | Pf growth 96h | Pf growth 48h | NS1 inh | HCV inhibitor | Vaccinia Venus
O=C(O)CC(NC(=O)C1CCCCC1)c1cc([N+](=O)[O-])ccc1Cl (stereo not drawn) | -4% | 1% | -5% | nt | 4% | -8%
CCOc1ccc(-c2cc(C(=O)Nc3ccc(C)c(NS(C)(=O)=O)c3)[nH]n2)c(C)c1 | 11µM* | nt | nt | nt | nt | ?
CCOc1cc(C(=O)Nc2ccc3c(c2)OCO3)ccc1OC(F)F | -1% | 9.3µM* | 46% | -31% | ? | -10%
Nc1ncnc2c1c(-c1ccc(Oc3ccccc3)cc1)cn2C1CCCC1 | -10% | 5.2µM* | 8.3µM* | ? | ? | ?
Fc1ccc(C2CCNCC2COc2ccc3c(c2)OCO3)cc1 (stereo not drawn) | ? | ? | ? | 1% | 14µM* | -22%
Brc1ccc(-c2ccc(/C=N/Nc3nc4ccccc4[nH]3)o2)cc1 | nt | 13µM* | 0.41µM* | ? | 4% | nt
COc1ccccc1Nc1nc(-c2sc(NC(=O)c3ccc([N+](=O)[O-])cc3)nc2C)cs1 | nt | ? | ? | 18% | nt | nt
COc1ccc(OCC(=O)N(Cc2cccs2)c2ccc(OC)cc2)cc1 | -6% | nt | nt | nt | nt | -4%
COc1ccccc1NS(=O)(=O)c1cccc(C(=O)NC2CCN(Cc3ccccc3)CC2)c1 | ? | 3.7µM* | 10µM* | nt | ? | -10%
COC(=O)/C=C1/N/C(=N\c2nc(C)cc(C)n2)N(c2ccc(Cl)cc2)C1=O | -7% | 62% | -19% | 14% | -1% | -16%
CC(=O)N1CCN=C1SCc1ccc(Br)cc1 | 3% | -39% | -12% | -14% | 1% | -8%
O=C(C1CCN(S(=O)(=O)c2ccccc2F)CC1)N1CCN(Cc2ccc3c(c2)OCO3)CC1 | nt | ? | ? | nt | 13µM* | nt
COc1ccc(Cl)cc1NC(=O)CN(C)CC(=O)Nc1c(C)n(C)n(-c2ccccc2)c1=O | nt | 0% | -17% | nt | 3.5µM* | nt
Cc1cccc(C)c1NC(=O)C(NS(=O)(=O)c1ccc2c(c1)CCC(=O)N2)c1ccccc1 (stereo not drawn) | -12% | nt | nt | nt | nt | 3%
O=C(NCCO)c1ccc2nc(-c3ccco3)c(-c3ccco3)nc2c1 | -7% | nt | -1% | 1% | 1% | -15%
COc1cccc(NC(=O)c2cccc(S(=O)(=O)N3CCN(Cc4ccccc4)CC3)c2)c1 | -11% | 7.4µM* | ? | nt | ? | -19%
CCc1cc(/C(Cc2cscn2)=N\O)c(O)cc1O | -26% | -17% | nt | -8% | -16% | -25%
COC(=O)C1=C(C)N(Cc2ccccc2)C(=S)N[C@H]1c1cccc(C(F)(F)F)c1 | ? | 43% | ? | -43% | ? | ?
COc1ccc(OCCCC(=O)Nc2cc(S(=O)(=O)N3CCCCC3)ccc2OC)cc1 | nt | 9.3µM* | 12µM* | nt | ? | nt
COc1cccc(NC(=O)CN(C)C(=O)c2ccc(-c3ccccc3Cl)o2)c1 | -14% | ? | 0.29µM* | -3% | ? | -7%
O=C(Nc1ccc(CN2CCOCC2)cc1)c1ccc(Cl)cc1 | nt | 41% | 55% | -5% | 1% | nt
Cc1ccccc1/C=N/Nc1nc2ccccc2[nH]1 | ? | -35% | ? | nt | -24% | -11%
NC(=O)c1cn(-c2ccccc2)nc1-c1cccnc1 | nt | 18% | 14% | 1% | 8% | nt
